Cruzain Triton: qHTS Assay for Promiscuous and Specific Inhibitors of Cruzain (with detergent); purified cruzain, Z-FR-AMC fluorescence, 0.01% Triton; Potency, µM, without a hit: max response, negative = inhibition, hits mostly inhibitors; 200,000 compounds, 0.43% hits; AID 1478, 2009;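 further: plate controls were neutral wells for no effect and buffer without enzyme for full effect; nearly all actives have a fitted effect of over 40% in size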
Target sequence (P25779 123-467 limits assumed): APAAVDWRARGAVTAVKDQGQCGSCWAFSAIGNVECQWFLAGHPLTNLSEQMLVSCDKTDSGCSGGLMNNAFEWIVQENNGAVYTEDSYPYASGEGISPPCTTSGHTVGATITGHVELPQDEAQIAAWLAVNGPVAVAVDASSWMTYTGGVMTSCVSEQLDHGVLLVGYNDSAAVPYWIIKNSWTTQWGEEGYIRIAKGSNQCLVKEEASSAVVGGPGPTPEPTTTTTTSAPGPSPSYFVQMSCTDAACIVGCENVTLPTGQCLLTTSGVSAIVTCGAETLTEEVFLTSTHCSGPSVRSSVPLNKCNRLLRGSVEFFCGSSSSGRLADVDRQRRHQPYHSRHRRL
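Detergent-containing run (0.01% Triton X-100) in acetate buffer pH 5.5 with 5 mM DTT: enzyme at 1.5 nM final, 15 min compound preincubation at room temperature, then 2 uM Z-FR-AMC substrate. Activity taken as 60 s fluorescence increase at 360/450 nm.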
Cruzain inh noDet: qHTS Assay for Promiscuous and Specific Inhibitors of Cruzain (without detergent); Cruzipain (Trypanosoma cruzi), P25779; purified cruzain, Z-FR-AMC fluorescence, no detergent; Potency, µM, for the others: max response, negative = inhibition, most hits filed as inhibitors; 200,000 compounds, 2.3% hits; AID 1476, 2009;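 further: plate controls were enzyme without inhibitor for no effect and buffer without enzyme for full effect; nearly all actives have a fitted effect of over 40% in size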
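Purified cruzain at 1.5 nM, pre-incubated 15 min with compound at room temperature in 100 mM sodium acetate pH 5.5, 5 mM DTT, 0.00005% Triton X-100. Reaction started with 2 uM Z-FR-AMC; AMC fluorescence increase over 60 s gives rate.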
Papain counter: qHTS Assay for Inhibitors of Papain: Counterscreen for Cruzain Assay; shares compounds with Cruzain Triton; purified papain, Z-FR-AMC fluorescence cleavage; Potency, µM, inactives show max response, negative = inhibition, hits mostly inhibitors; 410 compounds, 41% hits; AID 2161, 2009;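 further: 0% = no-compound wells and -100% = no-enzyme wells; nearly all actives have a fitted effect of over 35% in size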
Target sequence (P00784 whole entry, looked up): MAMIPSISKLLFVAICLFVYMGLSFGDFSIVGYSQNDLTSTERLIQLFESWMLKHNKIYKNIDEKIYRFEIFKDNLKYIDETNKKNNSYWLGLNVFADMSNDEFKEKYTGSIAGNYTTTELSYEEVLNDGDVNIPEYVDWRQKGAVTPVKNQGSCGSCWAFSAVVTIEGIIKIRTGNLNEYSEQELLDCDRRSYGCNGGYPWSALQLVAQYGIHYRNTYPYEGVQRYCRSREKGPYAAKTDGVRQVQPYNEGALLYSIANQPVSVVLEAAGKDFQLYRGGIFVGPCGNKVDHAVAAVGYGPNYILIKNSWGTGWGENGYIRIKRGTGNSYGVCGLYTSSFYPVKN
Numbers without * were called inactive; ? = inconclusive; . = no result shown. Compounds with a hit are over-represented: about 2.4% of the library has one in this group of screens. The call rests on the fitted dose curve; in most records, active means well fitted curve in the direction sought with a large enough effect; inconclusive means small, poorly fitted or top-dose-only effect, or another doubt; inactive means no such curve, though single readings can be large; an effect the other way counts as inactive or inconclusive. Potency means the concentration at half of the fitted maximal effect.

SMILES	Cruzain Triton	Cruzain inh noDet	others
O=c1cc(-c2ccccc2F)nc(-c2ccccc2F)o1	4.5µM*	7.9µM*	Papain counter=8%
O=C(Cn1c(=O)oc2ccccc21)NCc1ccccc1Cl	-2%	-5%
O=C1OC(/C=C/c2ccc(Cl)cc2)=NC/1=C/c1ccco1	2.5µM*	16µM*	Papain counter=-15%
Cc1cccc(OCCSc2nc3ccc(NC(=O)c4cccs4)cc3s2)c1	-1%	-7%
Cc1cc(OCCn2c(CCNC(=O)C3CCCCC3)nc3ccccc32)ccc1Cl	2.5µM*	-15%	Papain counter=-6%
CCN(C(=O)CSc1nc2ccccc2n1CC(=O)Nc1cccc(C#N)c1)c1ccccc1	-3%	0%
C=CCn1c(SCC(=O)Nc2sc3c(c2C#N)CCC3)nnc1C1COc2ccccc2O1 (configuration not stated)	-2%	32µM*
COc1cccc(Nc2ncc3nc(-c4ccccc4)c(=O)n(Cc4cccs4)c3n2)c1	1%	5µM*
COc1ccc(/C=N/NC(=O)CCn2c3ccccc3c3ccccc32)cc1OC	-8%	?
Cc1ccn2cc(-c3ccc(S(=O)(=O)N4CCOCC4)cc3)nc2c1	28µM*	?
COc1ccc(CC(=O)Nc2ccc(-c3noc(-c4cc(OC)c(OC)c(OC)c4)n3)cc2)cc1	-2%	5%
Cc1ccc(C)c(CN2C(=O)c3ccccc3S(=O)(=O)c3ccc(C(=O)N4CCN(c5ccccn5)CC4)cc32)c1	1%	-1%
CCc1cc[n+](/C(C(=S)Nc2cccc(C)c2)=C(/[O-])c2ccc(C)c([N+](=O)[O-])c2)cc1	-9%	-21%
COC(=O)c1ccc(CSc2nc3c([nH]c4ccccc43)c(=O)n2-c2cccc(Cl)c2)o1	-2%	8%
COc1ccc(NC(=O)c2ccc3c(=O)n(Cc4ccco4)c(=S)[nH]c3c2)c(OC)c1	-3%	?
CCNc1nc(C#N)nc(Nc2ccccc2)n1	.	.	Papain counter=5.6µM*
Cn1c(C(=O)NCCN2CCCCCC2)cc2c(=O)n(C)c3ccccc3c21	10µM*	7.9µM*	Papain counter=-20%
COc1cc2c(cc1NC(=O)COC(=O)[C@@H](NC(=O)c1ccccc1F)C(C)C)oc1ccccc12	-10%	?
N#Cc1c(NC(=O)CSc2ncnc3c2cnn3-c2ccccc2Cl)sc2c1CCCC2	3%	3.2µM*	Papain counter=10%
CCCCNC(=O)c1ccc2nc(-c3cccs3)c(-c3cccs3)nc2c1	.	.	Papain counter=-5%
COCC(C)NC(=O)Cn1c(SCc2ccccc2)nc2ccccc21 (configuration not stated)	.	.	Papain counter=-8%
Cc1ccc(NC(=O)C2CCN(S(=O)(=O)c3c(C)noc3/C=C/c3cccs3)CC2)cc1F	-2%	?
CC(C)Cn1c(=O)c2sccc2n2c(CCCC(=O)N3CCN(c4ccc(F)cc4)CC3)nnc12	2%	32%
O=C(CNC(=O)c1ccccc1)N[C@@H](C(=O)Nc1cc(C(F)(F)F)ccc1Cl)c1ccccc1	.	.	Papain counter=-10%
CCc1nnc(/N=C/c2c(O)n(-c3ccc(Cl)cn3)c(=O)c3ccccc23)s1	-7%	?
SMILES	Cruzain Triton	Cruzain inh noDet	others
CC1=C2C(=COC(C)C2C)C(=O)C(C(=O)O)=C1O (configuration not stated)	-3%	0%
CCOc1ccc(-c2cc(C(=O)Nc3ccc4c(c3)OCCO4)c3ccccc3n2)cc1	-5%	?
COc1ccccc1NC(=O)c1ccc(NS(=O)(=O)c2ccc(F)c(F)c2F)cc1	-1%	-18%
O=C(Nc1ccccc1)c1ccc2nc(-c3ccco3)c(-c3ccco3)nc2c1	?	?	Papain counter=13µM*
Cc1ccccc1OCCn1c(CCNC(=O)C2CCCCC2)nc2ccccc21	1.4µM*	-2%	Papain counter=-3%
CCn1cnc2c(Nc3cc(F)cc(F)c3)nc(C#N)nc21	.	.	Papain counter=0.3µM*
Cc1ccc(Cn2c(CCNC(=O)c3cccc(C)c3)nc3ccccc32)cc1	5µM*	25%	Papain counter=-12%
Clc1nc(-c2cccnc2)nc2scc(-c3ccccc3)c12	-4%	-16%
O=C(CN1C(=O)c2ccccc2S1(=O)=O)c1ccccc1	-4%	-16%
CCN(CCO)c1ncnc2c1sc1nc(C(C)C)c3c(c12)CC(C)(C)OC3	-1%	?
CCNc1nc(C#N)nc(N2CCOCC2)n1	.	.	Papain counter=3.2µM*
Cn1c(=O)c2c(-c3ccccc3)n3c4ccccc4nc(-c4ccccc4)c3c2n(C)c1=O	-1%	-2%
Cc1ccc2[nH]c(=O)c(CN(Cc3ccco3)Cc3nnnn3Cc3ccccc3)cc2c1	.	.	Papain counter=-18%
FC(F)Sc1ccc(N=C2NN=C(c3ccc4c(c3)OCCO4)CS2)cc1	0%	3.2µM*	Papain counter=-12%
Cc1ccc(C(=O)Oc2cc(-c3ccc4c(c3)OCO4)cc(=O)c3c(C)oc(C)c23)cc1	-6%	?
Cc1ccc(-n2nnnc2SCC(=O)NC(=O)Nc2ccc3c(c2)OCCO3)cc1	-3%	-12%
CCc1ccc(NC(=O)CCCc2nc(-c3ccco3)no2)cc1	-6%	-4%
CCN(CCO)c1nc(SC)nc2c1sc1nc(-c3ccco3)c3c(c12)CCC3	8.9µM*	6.3µM*	Papain counter=13µM*
Cc1cccc(OCCCn2c(CCNC(=O)C3CCCCC3)nc3ccccc32)c1	2µM*	-4%	Papain counter=16µM*
N#CC(C#N)=NNc1cccc(Cl)c1	11µM*	13µM*	Papain counter=28µM*
Cc1oc2c(c(C)cc3oc(=O)c(CC(=O)NCCc4ccccc4)c(C)c32)c1C	2%	2%
CNC(=O)c1ccc2nc(-c3cccc(C)c3)c(-c3cccc(C)c3)nc2c1	.	.	Papain counter=-13%
Cc1cc(/C=C2\Cc3ccccc3C2=O)c(C)n1-c1ccccc1	-8%	16µM*
COc1ccc(OCc2ccc(-c3nc(C#N)c(NC(C)c4ccccc4)o3)o2)cc1 (configuration not stated)	-2%	-23%
CCOc1ccc(CNC(=O)c2cc3c(=O)n(C)c4ccccc4c3s2)cc1	1%	0%
SMILES	Cruzain Triton	Cruzain inh noDet	others
COc1ccc2nc(C)cc(Nc3ccc(Cl)c(Cl)c3)c2c1	-7%	-2%
CC(C)NC(=O)COC(=O)CNC(=O)C1CCCCC1	.	.	Papain counter=-58%
CCOC(=O)c1cc(-c2ccc(OC)cc2)n(CCC(=O)Nc2ccccc2OC)c1C	3%	?
Cc1cc(C)c2c(c1)NC(c1cc3c(cc1Br)OCO3)C1CC=CC21 (configuration not stated)	-2%	20µM*
CC(CNC(=O)CCn1c(=O)c2cccn2c2ccc(F)cc21)c1ccccc1 (configuration not stated)	-7%	30%
Cc1cccc(NC(=O)C(=O)c2cc(C)n(-c3ccccc3)c2C)c1C	-3%	-3%
Cc1ccc(CN2CCc3nc(N4CCN(C)CC4)ncc3C2)s1	-1%	-2%
O=C1CSC2(C(=O)N(Cc3c(F)cccc3Cl)c3ccccc32)N1c1ccc(F)c(F)c1 (configuration not stated)	-7%	-19%
Cc1cc(C)cc(NC(=O)c2ccc3c(c2)nnn3C2CCCC2)c1	-5%	-7%
CSc1cccc(NC(=O)C2CCN(S(=O)(=O)c3ccc4c(c3)CCCN4C(=O)C3CCC3)CC2)c1	-1%	-30%
CCc1ccccc1NC(=O)C(=O)NCCc1sc(-c2cccc(F)c2)nc1C	-3%	-19%
COc1cc(NC(=O)COC(=O)CC(C)(C)C)c(C)cc1[N+](=O)[O-]	-1%	5%
O=C(Nc1ccc(O)c(-c2nc3ccccc3o2)c1)C1(c2ccc([N+](=O)[O-])cc2)CCCC1	-3%	4µM*	Papain counter=13%
CC(=O)NCCC(=O)Nc1cccc(S(=O)(=O)N(C)c2ccccc2)c1	1%	-4%
O=C(Oc1ccccc1)N1CCC2(CC1)CN(c1ccncc1)C2	3%	-12%

Source: PubChem BioAssay (National Center for Advancing Translational Sciences (NCATS))
